An excerpt weighted towards active compounds, which were near 1.2% of everything screened.
EPAC1 agonist: EPAC1 (human) agonism; 0.073% of 360,000 active; EPAC1 agonist qHTS, biochemical assay; response scale: 100% = response to 6.5 mM cAMP; Potency, µM (doses to about 154 µM), inactives show top-dose activation, hits mostly activators; AID 720707; O95398; also: nearly all actives have a fitted effect of over 60% in size
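Nucleotide exchange assay: 100 nM EPAC1 with 250 nM Rap1B loaded with BODIPY-GDP and 50 uM GDP, room temperature. Fluorescence (480/540 nm) read every 5 min for 30 min; signal change normalized to 6.5 mM cAMP as full agonist.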
USP1-UAF1 inh: inhibitors of human USP1/UAF1 deubiquitinase; recombinant USP1/UAF1, Ub-Rhodamine cleavage fluorescence; AID 743255; O94782; Potency, µM (doses to about 57.1 µM), for inactives: at the top dose activity change, negative = inhibition, actives largely listed as inhibitors; 0.23% of 390,000 active; also: % is scaled to controls: 0 for no effect and ±100 for the full control effect; nearly all actives have a fitted effect of over 60% in size
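High-throughput fluorogenic screen: 1nM USP1/UAF1 complex, Ub-Rho substrate 150nM final, 50mM HEPES pH 7.8 with 0.5mM EDTA, 0.1 mg/ml BSA, 1mM TCEP and 0.01% Tween-20.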
EPAC2 antagonist: antagonists of human EPAC2; Q8WZA2; EPAC2 GEF exchange of Rap1B-BODIPY-GDP, fluorescence; Potency, µM (titrated, usually from 114 µM), inactives show top-dose activity, negative = inhibition, actives largely listed as inhibitors; 0.18% of 360,000 active; AID 720708; also: % is scaled to controls: 0 for no effect and ±100 for the full control effect; nearly all actives have a fitted effect of over 45% in size
EPAC1 antag: EPAC1 (human) antagonism. O95398. EPAC1 GEF assay, Rap1b-BODIPY-GDP exchange fluorescence. Potency, µM (series often up to 115 µM), for the others: top-dose activity change, negative = inhibition, actives largely listed as inhibitors. 0.14% of 360,000 active;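 also: plate controls were vehicle for no effect and positive control for full effect; nearly all actives have a fitted effect of over 50% in size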
VDR inh: inhibitors of human vitamin D receptor | P11473 | 0.93% of 400,000 active | Potency, µM, inactives show max response, negative = inhibition, hits mostly inhibitors | VDR-SRC2-3 peptide fluorescence polarization, 2 h | AID 504847; also: % is scaled to controls: 0 for no effect and ±100 for the full control effect
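Fluorescence polarization assay of small-molecule disruption of VDR binding to coregulator peptide SRC2-3. Compounds and controls pin-transferred, then read after 2 h incubation at ambient room temperature.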
EPAC2 ag: EPAC2 (human) agonism; Q8WZA2; EPAC2 activation, biochemical qHTS; response scale: 100% = 6.5 mM cAMP response; Potency, µM (highest dose often 154 µM), for the others: at the highest dose activation, hits mostly activators; 0.079% of 360,000 active; AID 720711; also: nearly all actives have a fitted effect of over 50% in size
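Readout is BODIPY fluorescence (480 nm excitation, 540 nm emission), which falls as labeled GDP is exchanged off Rap1B. EPAC2 at 100 nM acted on 250 nM RAP1B-BODIPY-GDP with 50 uM GDP present.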
* = called active by the depositor; ? = inconclusive; . = no result shown. Calls follow the shape of the dose curve; as a rule, active = well fitted curve in the direction sought with a large enough effect; inconclusive = small, poorly fitted or top-dose-only effect, or another doubt; inactive = no such curve, though single readings can be large; an effect the other way counts as inactive or inconclusive. Potency is read from the fitted curve at half-maximal effect.

SMILES	EPAC1 agonist	USP1-UAF1 inh	EPAC2 antagonist	EPAC1 antag	VDR inh	EPAC2 ag
Cc1cnc(CNc2nc(-c3ccccc3C)nc3ccccc23)cn1	.	.	.	.	0.8%	.
CN1CCN(c2ncc3nc(-c4ccccc4)c(=O)n(Cc4ccc(F)cc4)c3n2)CC1	.	.	.	.	6.5%	.
C[C@]12CC[C@@H](O)C[C@@H]1CC[C@@H]1[C@@H]2CC[C@]2(C)C=CC[C@@H]12	.	.	.	.	-14.0%	.
O=C(O)[C@@H]1CN[C@@H](C(=O)O)C1	.	.	.	.	0.7%	.
Cc1ccc(S(=O)(=O)/N=C2\C=C(NS(=O)(=O)c3ccccc3)C(=O)c3ccccc32)c(C)c1	-5.8%	-14.2%	?	-0.1%	-13.2%	2.2%
CCCN1C=CC(=CC=C(C#N)C#N)C=C1	2.6%	22.4µM*	-13.2%	-3.7%	-5.7%	-4.7%
N#CC(C(=O)NCCc1ccccc1)c1nc2ccccc2nc1N1CCCCC1 (stereo unspecified)	-1.2%	5.7%	-17.2%	-14.8%	22.5%	13.8%
O=C(O)c1ccc(-c2ncc[nH]2)cc1	8.1%	-0.6%	-9.8%	-21.6%	44.7µM*	-17.8%
Cc1ccc(CCNC(=O)CCCn2c(=O)c3cccn3c3ccc(F)cc32)cc1	.	?	.	.	-3.8%	.
CC(C)N(C(=O)Cn1cc(S(=O)(=O)Cc2ccc(C(F)(F)F)cc2)c2ccccc21)C(C)C	.	-4.4%	.	.	3.2%	.
NC(=O)c1ccc(N=Cc2ccc([N+](=O)[O-])s2)cc1	8.7%	10µM*	-13.8%	16.0%	-29.3%	8.5%
CN1C(=O)CC2(C=CC(=O)C=C2OC(=O)c2ccccc2)c2ccccc21 (stereo unspecified)	.	.	.	.	-20.1%	.
CC(C)CCC(O)(CCC(C)C)C(=O)NN1CCCCC1	-9.8%	-14.0%	16.6%	7.0%	-0.9%	-2.9%
CCOc1ccc(OCc2ccc(C(=O)O)o2)cc1	0.0%	-12.7%	-2.8%	-8.8%	-9.1%	-0.4%
C/C(=N/NS(=O)(=O)c1cccc([N+](=O)[O-])c1)c1ccncc1	8.5%	-18.4%	10.1%	6.4%	28.2µM*	10.1%
Cc1ccc(SCC(CC(C)C)N2CCN(C)CCC2=O)cc1 (stereo unspecified)	.	.	.	.	-2.2%	.
Clc1ccccc1-c1nnc2sc(CCc3ccccc3)nn12	12.3%	-16.3%	-3.2%	-0.8%	50.1µM*	-3.9%
CC(C)(C)NC(=O)NC(=O)CN1CCN(S(=O)(=O)c2ccc3c(c2)CCCC3)CC1	56.2µM*	-20.1%	-12.3%	-9.4%	-8.6%	-2.0%
CCOc1ccc(/C=C/C(=O)c2cccs2)cc1	.	.	.	.	22.4µM*	.
Cc1ccc(NC(=O)CN(C)Cc2c(O)ccc3ccccc23)cc1	-3.8%	-15.6%	3.4%	2.7%	79.4µM*	-4.1%
COc1ccccc1NS(=O)(=O)c1cc(NC(=O)c2sccc2C)ccc1N1CCCC1	5.7%	-13.1%	-0.1%	?	89.1µM*	5.9%
C[C@H](NC(=O)[C@@H](Cc1c[nH]c2ccccc12)NC(=O)[C@@H](N)Cc1cnc[nH]1)C(=O)N[C@@H](Cc1c[nH]c2ccccc12)C(=O)N[C@H](Cc1ccccc1)C(=O)N[C@@H](CCCCN)C(N)=O	.	.	.	.	5.9%	.
Cc1noc(C)c1-c1nc(NCc2cccs2)c2ccccc2n1	.	.	.	.	44.7µM*	.
O=C(Nc1nc(=O)n(C(=O)c2cccc(C(F)(F)F)c2)s1)c1ccccc1	3.8%	?	-17.0%	-8.1%	14.1µM*	9.8%
CCNc1ncc2nc(C)c(=O)n(C3CC3)c2n1	.	.	.	.	-9.6%	.
NC(=O)Cc1ccc(C(=O)c2ccc(Cl)cc2Cl)s1	-7.8%	-11.4%	-17.2%	-0.7%	-3.9%	-1.6%

Screening data (PubChem)
